According to publication PMC11574364:

Key:
Experiment in all cases: protein domain microarray probed with biotinylated miRNA; Domain array: 20 mM Tris-HCl pH 7.4, 200 mM KCl, 0.2 mM EDTA, 0.05% NP40, 2 ug/ul heparin, overnight 4 C. ORF array: PBS pH 7.0 with RNase inhibitor, 100 ng RNA; high values mean tight binding
Conditions in all cases: ssRNA
[1] = target: T1, hnRNP-M(3) (Homo sapiens, UniProt P52272)
T1 sequence: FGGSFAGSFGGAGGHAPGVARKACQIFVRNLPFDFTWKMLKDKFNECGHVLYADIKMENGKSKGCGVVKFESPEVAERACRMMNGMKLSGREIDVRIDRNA

[2] = target: T2, NONO (Homo sapiens, UniProt Q15233)
T2 sequence: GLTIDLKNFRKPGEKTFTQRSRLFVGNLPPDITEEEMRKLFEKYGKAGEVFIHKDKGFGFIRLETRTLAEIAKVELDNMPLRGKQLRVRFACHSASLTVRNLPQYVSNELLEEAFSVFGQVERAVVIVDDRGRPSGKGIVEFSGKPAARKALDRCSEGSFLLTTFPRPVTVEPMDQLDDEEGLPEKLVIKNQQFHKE

[3] = target: HNRNPCL3/4 (Homo sapiens, UniProt O60812)
[4] = target: ELAVL3 (Homo sapiens, UniProt Q14576)
[5] = target: CPSF6 (Homo sapiens, UniProt Q16630)
[6] = target: hnRNP-CL1 (Homo sapiens, UniProt O60812)
[7] = target: EIF4B (Homo sapiens, UniProt P23588)
[8] = target: T3, HTF9C (Homo sapiens, UniProt Q8IZ69)
T3 sequence: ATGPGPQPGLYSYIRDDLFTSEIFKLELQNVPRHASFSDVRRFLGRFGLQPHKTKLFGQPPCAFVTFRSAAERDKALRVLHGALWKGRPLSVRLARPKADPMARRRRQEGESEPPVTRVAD

[9] = target: T4, NSAP1 (Homo sapiens, UniProt O60506)
T4 sequence: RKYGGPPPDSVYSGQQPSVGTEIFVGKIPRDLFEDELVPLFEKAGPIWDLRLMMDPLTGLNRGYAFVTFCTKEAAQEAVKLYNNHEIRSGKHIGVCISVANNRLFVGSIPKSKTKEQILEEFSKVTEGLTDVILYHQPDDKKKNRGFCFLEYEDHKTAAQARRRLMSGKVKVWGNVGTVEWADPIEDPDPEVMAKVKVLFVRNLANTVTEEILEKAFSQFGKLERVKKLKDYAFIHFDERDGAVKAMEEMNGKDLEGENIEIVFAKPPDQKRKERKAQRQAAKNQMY

[10] = target: T5, DAZ2/3 (Homo sapiens, UniProt Q9NR90)
T5 sequence: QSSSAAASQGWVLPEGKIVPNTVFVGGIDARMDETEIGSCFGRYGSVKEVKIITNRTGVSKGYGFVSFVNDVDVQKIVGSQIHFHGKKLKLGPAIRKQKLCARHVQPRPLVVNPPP

[11] = target: hnRNP-D0 (Homo sapiens, UniProt Q14103)
[12] = target: PABPC1L (Homo sapiens, UniProt Q4VXU2)
[13] = target: NCL (Homo sapiens, UniProt P19338)
[14] = target: T6, PABPN1 (Homo sapiens, UniProt Q86U42)
T6 sequence: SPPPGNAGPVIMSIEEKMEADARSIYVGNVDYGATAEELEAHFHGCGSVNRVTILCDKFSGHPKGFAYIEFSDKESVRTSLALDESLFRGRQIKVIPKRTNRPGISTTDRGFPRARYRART

[15] = target: T7, CNOT4 (Homo sapiens, UniProt O95628)
T7 sequence: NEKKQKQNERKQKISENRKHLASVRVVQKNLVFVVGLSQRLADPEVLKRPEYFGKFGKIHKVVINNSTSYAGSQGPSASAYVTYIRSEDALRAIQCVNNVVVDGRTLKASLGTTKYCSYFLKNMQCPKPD

[16] = target: T8, CSTF2 (Homo sapiens, UniProt P33240)
T8 sequence: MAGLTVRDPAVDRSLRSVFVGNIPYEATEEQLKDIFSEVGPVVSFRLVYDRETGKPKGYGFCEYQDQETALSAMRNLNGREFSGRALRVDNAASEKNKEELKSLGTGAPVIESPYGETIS

[17] = target: T9, DRBP1(3-4) (Homo sapiens, UniProt Q8IUH3)
T9 sequence: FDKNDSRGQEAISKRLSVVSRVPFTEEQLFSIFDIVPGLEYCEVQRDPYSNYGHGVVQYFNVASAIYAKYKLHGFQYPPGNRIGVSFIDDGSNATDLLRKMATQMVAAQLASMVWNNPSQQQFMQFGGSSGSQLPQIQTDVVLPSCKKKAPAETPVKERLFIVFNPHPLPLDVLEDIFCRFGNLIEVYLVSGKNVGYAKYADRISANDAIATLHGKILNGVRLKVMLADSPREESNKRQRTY

[18] = target: hnRNP-A/B (Homo sapiens, UniProt Q99729)
[19] = target: T10, CPSF7 (Homo sapiens, UniProt Q8N684)
T10 sequence: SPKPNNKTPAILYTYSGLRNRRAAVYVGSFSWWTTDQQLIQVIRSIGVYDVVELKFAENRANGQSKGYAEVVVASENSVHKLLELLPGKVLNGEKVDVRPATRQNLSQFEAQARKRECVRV

[20] = target: HNRNPA1L2 (Homo sapiens, UniProt Q32P51)
Chain of HNRNPA1L2 (Q32P51 1-205): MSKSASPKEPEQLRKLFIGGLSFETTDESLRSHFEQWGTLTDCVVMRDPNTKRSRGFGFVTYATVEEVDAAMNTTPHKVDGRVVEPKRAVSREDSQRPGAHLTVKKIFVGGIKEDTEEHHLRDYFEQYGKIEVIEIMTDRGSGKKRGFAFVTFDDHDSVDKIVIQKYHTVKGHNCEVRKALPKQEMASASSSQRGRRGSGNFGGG

Chain of PABPC1L (Q4VXU2 1-390): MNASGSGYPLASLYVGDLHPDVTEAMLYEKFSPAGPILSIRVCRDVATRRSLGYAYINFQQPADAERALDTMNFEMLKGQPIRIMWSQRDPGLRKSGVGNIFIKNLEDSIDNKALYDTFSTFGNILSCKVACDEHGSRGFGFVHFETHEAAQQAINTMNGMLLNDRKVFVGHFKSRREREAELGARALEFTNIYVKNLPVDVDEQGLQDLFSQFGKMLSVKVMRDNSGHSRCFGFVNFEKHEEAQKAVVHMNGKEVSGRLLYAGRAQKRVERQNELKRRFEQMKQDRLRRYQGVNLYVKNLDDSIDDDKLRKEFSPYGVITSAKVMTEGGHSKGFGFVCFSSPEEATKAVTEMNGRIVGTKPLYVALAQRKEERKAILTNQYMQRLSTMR
Chain of NCL (P19338 288-670): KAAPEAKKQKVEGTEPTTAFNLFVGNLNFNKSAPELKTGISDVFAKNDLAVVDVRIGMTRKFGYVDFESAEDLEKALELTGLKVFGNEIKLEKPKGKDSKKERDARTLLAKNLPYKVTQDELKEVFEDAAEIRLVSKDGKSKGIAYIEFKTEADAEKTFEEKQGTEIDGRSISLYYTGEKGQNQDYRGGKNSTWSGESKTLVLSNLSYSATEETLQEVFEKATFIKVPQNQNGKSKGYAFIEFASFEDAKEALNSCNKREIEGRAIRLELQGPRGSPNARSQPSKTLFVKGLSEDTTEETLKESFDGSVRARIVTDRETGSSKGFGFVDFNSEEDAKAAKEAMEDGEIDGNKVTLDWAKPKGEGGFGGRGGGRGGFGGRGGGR
Chain of hnRNP-D0 (Q14103 80-280): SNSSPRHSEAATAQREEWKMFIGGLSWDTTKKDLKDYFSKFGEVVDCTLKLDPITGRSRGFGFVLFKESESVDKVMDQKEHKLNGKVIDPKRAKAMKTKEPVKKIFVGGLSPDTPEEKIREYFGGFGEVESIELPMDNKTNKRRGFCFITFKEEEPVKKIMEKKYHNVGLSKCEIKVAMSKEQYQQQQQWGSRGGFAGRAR
Chain of HNRNPCL3/4 (O60812 1-110): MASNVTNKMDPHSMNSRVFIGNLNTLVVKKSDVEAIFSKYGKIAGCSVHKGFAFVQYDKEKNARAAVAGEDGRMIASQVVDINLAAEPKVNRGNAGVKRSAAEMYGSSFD
Chain of hnRNP-CL1 (O60812 1-110): as above
Chain of EIF4B (P23588 75-190): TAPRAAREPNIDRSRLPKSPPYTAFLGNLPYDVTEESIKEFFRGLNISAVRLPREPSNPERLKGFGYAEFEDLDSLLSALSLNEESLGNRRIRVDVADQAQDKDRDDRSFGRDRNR
Chain of hnRNP-A/B (Q99729 50-250): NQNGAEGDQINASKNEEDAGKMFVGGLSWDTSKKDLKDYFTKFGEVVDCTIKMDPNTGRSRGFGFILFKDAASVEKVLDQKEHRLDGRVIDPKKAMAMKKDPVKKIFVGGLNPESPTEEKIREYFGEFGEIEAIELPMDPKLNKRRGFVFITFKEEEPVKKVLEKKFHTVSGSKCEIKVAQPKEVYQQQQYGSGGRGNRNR
Chain of ELAVL3 (Q14576 20-367): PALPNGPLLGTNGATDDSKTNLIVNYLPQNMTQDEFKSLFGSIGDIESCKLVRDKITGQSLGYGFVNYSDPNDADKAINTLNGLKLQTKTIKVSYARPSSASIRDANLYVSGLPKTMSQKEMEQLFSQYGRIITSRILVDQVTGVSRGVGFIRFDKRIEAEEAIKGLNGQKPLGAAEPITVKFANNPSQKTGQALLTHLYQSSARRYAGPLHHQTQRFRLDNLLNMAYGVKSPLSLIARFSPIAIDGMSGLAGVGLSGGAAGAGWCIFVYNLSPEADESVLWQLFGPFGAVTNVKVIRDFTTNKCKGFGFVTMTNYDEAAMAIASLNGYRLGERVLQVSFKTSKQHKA
Chain of CPSF6 (Q16630 60-180): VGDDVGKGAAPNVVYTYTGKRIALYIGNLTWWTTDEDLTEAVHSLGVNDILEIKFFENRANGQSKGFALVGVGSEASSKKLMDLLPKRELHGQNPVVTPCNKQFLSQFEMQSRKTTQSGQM

Row | Sequence | binding signal [1] [fluorescence intensity] | binding signal [2] [fluorescence intensity] | binding signal [3] [fluorescence intensity] | binding signal [4] [fluorescence intensity] | binding signal [5] [fluorescence intensity] | binding signal [6] [fluorescence intensity] | binding signal [7] [fluorescence intensity] | binding signal [8] [fluorescence intensity] | binding signal [9] [fluorescence intensity] | binding signal [10] [fluorescence intensity] | binding signal [11] [fluorescence intensity] | binding signal [12] [fluorescence intensity] | binding signal [13] [fluorescence intensity] | binding signal [14] [fluorescence intensity] | binding signal [15] [fluorescence intensity] | binding signal [16] [fluorescence intensity] | binding signal [17] [fluorescence intensity] | binding signal [18] [fluorescence intensity] | binding signal [19] [fluorescence intensity] | binding signal [20] [fluorescence intensity]
1 | UGAGGUAGUAGGUUGUGUGGUU | 112 ± 17.8 | 62.6 ± 1.97 | 36.4 ± 6.48 | 1280 ± 96.1 | 32.1 ± 8.4 | 77.6 ± 17.1 | 2502 ± 2.61 | 182 ± 12.4 | 1770 ± 45.4 | 288 ± 6.91 | 1275 ± 12.6 | 1150 ± 102 | 2320 ± 38.6 | 2208 ± 3.21 | 448 ± 8.85 | 1760 ± 71.7 | 117 ± 36.4 | 1294 ± 7.55 | 106 ± 4.55 | 551 ± 58
2 | AGAGGUAGUAGGUUGCAUAGUU | 68.4 ± 19.5 | 26.1 ± 4.07 |  | 1430 ± 30.2 |  |  | 3250 ± 198 | 78 ± 2.68 | 1900 ± 59.9 | 260 ± 18.7 | 1690 ± 40.2 | 1740 ± 116 | 3640 ± 50 | 3510 ± 43.1 | 230 ± 7.35 | 1640 ± 152 | 63.1 ± 5.42 | 1830 ± 93.1 | 48.3 ± 8.88 | 630 ± 43.3
3 | CAGUGCAAUGAUGAAAGGGCAU | 37.9 ± 1.35 |  | 29.9 ± 0.976 | 868 ± 33.5 | 39.2 ± 6.51 | 23 ± 5.29 | 1810 ± 123 | 52.8 ± 3.39 | 398 ± 6.14 | 70.6 ± 0.849 | 338 ± 13.6 | 990.7 ± 2.47 | 2833 ± 25.8 | 2170 ± 30.4 | 235.49 ± 0.198 | 484 ± 5.24 | 77 ± 15.6 | 1111 ± 3.46 | 47.8 ± 6.69 | 236 ± 20
4 | UGAGGUAGUAGGUUGUAUAGUU | 22.8 ± 3.08 | 20.7 ± 2.69 | 22.3 ± 2.99 | 476 ± 12.5 | 23 ± 8.56 | 31.8 ± 10.7 | 883 ± 50 |  | 755 ± 86.6 | 37.8 ± 6.41 | 580 ± 40.2 | 626 ± 62.6 | 1458 ± 3.11 | 2100 ± 89.2 | 73.77 ± 0.226 | 546 ± 37.1 |  | 453 ± 6.64 | 21.4 ± 4.04 | 226 ± 23.1
5 | UGAGGUAGUAGGUUGUAUGGUU | 78.7 ± 6.91 | 41.2 ± 0.665 | 34.6 ± 6.43 | 1020 ± 53.3 | 26.1 ± 6.17 | 43.3 ± 2.77 | 2140 ± 29.2 | 104.2 ± 0.884 | 1830 ± 24.4 | 151 ± 11.5 | 1386 ± 9.72 | 1355 ± 13.5 | 2733 ± 6.99 | 2730 ± 37.5 | 263.8 ± 1.66 | 877 ± 50.3 | 95.6 ± 13.4 | 1148 ± 9.7 | 58.9 ± 3.79 | 644 ± 46.8
6 | UAGCUUAUCAGACUGAUGUUGA | 20.6 ± 3.13 |  | 22.52 ± 0.0849 | 508 ± 14.6 | 36.4 ± 14.3 |  | 24.6 ± 5.08 |  | 42.1 ± 2.96 | 153 ± 9.91 | 106 ± 5.55 | 126 ± 31.5 | 1820 ± 62.5 | 329 ± 38.4 | 35.05 ± 0.099 | 142 ± 42.3 |  | 108 ± 7.62 |  | 
